PubChem BioAssay (NCATS)
Results filed as inconclusive are left out. Active and inactive are the calls of the source. The call rests on the fitted dose curve; in most records, active means well fitted cell-killing curve with a large enough effect; inconclusive means small, poorly fitted or top-dose-only effect; inactive means no such curve, though single readings can be large or run the other way.

Experiment: qHTS of pediatric cancer cell lines to identify multiple opportunities for drug repurposing: Primary screen for Saos-2 cells (AID 1347097); further: nearly all actives have a fitted effect of over 40% in size
Details: Saos-2 viability, CellTiter-Glo ATP luminescence, 48 h; series mostly up to 46 µM
Excerpt: Drug repurposing or repositioning has been offered as a strategy for drug development in oncology programs. This approach has special potential for childhood cancers and other rare or orphan diseases, where the expected return on new drug development has been a disincentive to pharmaceuticals. […] In this project we exploit the poly-pharmacology of drugs to discover new indications via phenotypic screening of a panel of 19 well-characterized cell lines derived from solid tumors seen in children and adolescents. The goal is to identify approved drugs with previously unrecognized anticancer properties that has the potential to reveal new mechanisms and biological processes involved in carcinogenesis or drug resistance. We employed a titration-based paradigm (quantitative high-throughput screening or qHTS), where all compounds were tested at multiple concentrations for their effect on cell viability. Concentration-response curves (CRCs) were derived directly from the primary screen, and both potency and efficacy values were used to identify compounds with robust bioactivity profiles. We screened the NIH Chemical Genomics Center (NCGC) Pharmaceutical Collection (NPC) and Mechanism Interrogation Plate (MIPE) small molecule collections of approved and investigational compounds against these cell lines; and measured metabolically active cells after 48 hours of compound treatment as a proxy for cell viability. […] Assay Submitter: Nathalia J. Martinez, National Center for Advancing Translational Sciences, National Institutes of Health, Rockville, MD, USA; email: natalia.martinez@nih.gov Shen, M et al. Quantitative high-throughput phenotypic screening of pediatric cancer cell lines identifies multiple opportunities for drug repurposing. Oncotarget 2017 Dec 19;9(4):4758-4772. PMID 29435139.
The cells were obtained from University of North Carolina (UNC), Pediatric Preclinical Testing Program (PPT), and Coriell Institute (CI). qHTS cell viability assay: Cells were assayed in growth media at a density of 500-1,000 cells/well. Five microliters of cells were dispensed into 1,536-well, white, solid-bottom, TC-treated plates (Greiner Bio One) using a multidrop dispenser and incubated at 37 degrees C, 5% CO2, under a humidified atmosphere for 5 hours. Twenty-three nanoliters of compounds and controls (neutral control DMSO or positive control bortezomib at final concentration of 2.3 µM) were subsequently transferred by Kalypsys pintool. For primary screens, the MIPE collection was tested at 11-point dilutions (final concentrations range from 0.78 nM to 46 µM) and the NPC collection at 8-point dilutions (final concentrations range from 0.59 nM to 46 µM). Compounds tested in follow-up screens were assayed at 11-point dilutions. Cells were incubated for 48 hours, followed by addition of 3 µL of CellTiter-Glo (Promega). After a 15 min incubation at room temperature, samples were analyzed for luminescence intensity using a ViewLux High-throughput CCD imager equipped with clear filters.
Potency means the concentration at half of the fitted maximal effect.

Row | SMILES | Potency
1 | C[C@@H]1C[C@H]2[C@@H]3CCC4=CC(=O)C=C[C@]4(C)[C@@]3(F)[C@@H](O)C[C@]2(C)[C@@]1(O)C(=O)CO | inactive
2 | CC1(C)[C@H]2CC[C@]3(C)[C@@H](C(=O)C=C4[C@@H]5C[C@@](C)(C(=O)O)CC[C@]5(C)CC[C@]43C)[C@@]2(C)CC[C@@H]1O | inactive
3 | Cc1ccc2c(c1)c1c(n2CCc2ccc(C)nc2)CCN(C)C1 | inactive
4 | COc1cc(C=CC(=O)O)ccc1O | inactive
5 | O=S(=O)(NCCNCC=Cc1ccc(Br)cc1)c1cccc2cnccc12 | 16.6 µM (active)
6 | Oc1cc(O)cc(C=Cc2ccc(O)c(O)c2)c1 | 5.26 µM (active)
7 | Clc1ccc(C2(c3ccc(-c4cn[nH]c4)cc3)CCNCC2)cc1 | 4.18 µM (active)
8 | COc1cc2ncnc(Nc3cc(Br)c(O)c(Br)c3)c2cc1OC | 20.9 µM (active)
9 | O=C1CCCC(=O)C1C(=O)c1ccc(C(F)(F)F)cc1[N+](=O)[O-] | inactive
10 | C[C@@H](N)c1ccc(C(=O)Nc2ccnc3[nH]ccc23)cc1 | 14.8 µM (active)
11 | O=C(O)Cc1cccc(OCCCN(Cc2cccc(C(F)(F)F)c2Cl)CC(c2ccccc2)c2ccccc2)c1 | inactive
12 | O=c1[nH]c(=O)n([C@H]2C[C@@H](O)[C@@H](CO)O2)cc1I | inactive
13 | C[C@H]1COC2=C1C(=O)C(=O)c1c2ccc2c1CCCC2(C)C | 5.9 µM (active)
14 | CC[C@H](CC#N)OC(=O)N[C@@H](C)c1cccc(NC(=O)Nc2ccc(-c3cnco3)c(OC)c2)c1 | 18.7 µM (active)
15 | CC(C)(C)c1[nH]cnc1C=c1[nH]c(=O)c(=Cc2ccccc2)[nH]c1=O | 0.136 µM (active)
16 | NS(=O)(=O)c1cc(Cl)c(Cl)c(S(N)(=O)=O)c1 | inactive
17 | COc1cc(CNC(=O)CCCCC=CC(C)C)ccc1O | inactive
18 | CC=C(C(=CC)c1ccc(O)cc1)c1ccc(O)cc1 | 18.7 µM (active)
19 | C[C@]12CCC3=C4CCC(=O)C=C4CC[C@@H]3[C@H]1CC[C@@]2(O)CC#N | inactive
20 | CCN(CC)CCCCNc1nc2cc(Cl)c(Cl)cc2nc1-c1ccc(-c2cccs2)s1 | 18.7 µM (active)

Row | SMILES | Potency
21 | COc1c(C)cnc(Cn2cnc3c(Cl)nc(N)nc32)c1C | inactive
22 | CC(C)(C)c1nc(-c2cccc(NS(=O)(=O)c3c(F)cccc3F)c2F)c(-c2ccnc(N)n2)s1 | inactive
23 | Cc1nc2c([nH]1)CCN(C(=O)c1ccc(NC(=O)c3ccccc3-c3ccccc3)cc1)c1ccccc1-2 | inactive
24 | CCC(=O)OCC(=O)[C@@]1(OC(=O)CC)[C@@H](C)C[C@@H]2[C@H]3CCC4=CC(=O)C=C[C@]4(C)[C@@]3(F)[C@@H](O)C[C@@]21C | 0.187 µM (active)
25 | CON(C)C(=O)N1N=C(c2cc(F)ccc2F)S[C@]1(CCCN)c1ccccc1 | 0.001 µM (active)
26 | CN(CC=CC#CC(C)(C)C)Cc1cccc2ccccc12 | inactive
27 | CC(C)c1c(C(=O)Nc2ccccc2)c(-c2ccccc2)c(-c2ccc(F)cc2)n1CC[C@H](O)C[C@@H](O)CC(=O)O | 6.62 µM (active)
28 | C[C@@H]1[C@H](C)CC[C@]2(C(=O)O)CC[C@]3(C)C(=CC[C@@H]4[C@@]5(C)CC[C@H](O)C(C)(C)[C@H]5CC[C@]43C)[C@@H]12 | 9.59 µM (active)
29 | O=C(O)CCC=CCC[C@@H]1[C@H](N2CCCCC2)[C@@H](O)C[C@@H]1OCc1ccc(-c2ccccc2)cc1 | inactive
30 | COc1cc(F)c(C(C)C)cc1-c1ccc(C(F)(F)F)cc1CN1C(=O)O[C@H](c2cc(C(F)(F)F)cc(C(F)(F)F)c2)[C@@H]1C | inactive
31 | CC1=C[C@@H]2[C@@H]([C@@H](O)C[C@@]3(C)[C@H]2C[C@@H](C)[C@]3(O)C(=O)CO)[C@@]2(C)Cc3cnn(-c4ccccc4)c3C=C12 | 29.6 µM (active)
32 | CCc1cccc(CC)c1NC(=O)N1Cc2[nH]nc(NC(=O)c3ccc(N4CCN(C)CC4)cc3)c2C1 | 1.18 µM (active)
33 | COc1ccc(-c2oc3c(CC=C(C)C)c(O)cc(O)c3c(=O)c2O)cc1 | 23.5 µM (active)
34 | C[C@@H]1CC=CC=CC=CC=C[C@@H](O[C@@H]2O[C@H](C)[C@@H](O)[C@H](N)[C@H]2O)C[C@@H]2O[C@](O)(C[C@@H](O)C[C@@H]3O[C@@H]3C=CC(=O)O1)C[C@H](O)[C@@H]2C(=O)O | inactive
35 | Cc1ccc(S(=O)(=O)Nc2nc3ccccc3nc2Nc2ccc3nsnc3c2)cc1 | 0.0457 µM (active)
36 | Oc1ccc(C=Cc2cc(O)cc(O)c2)cc1 | 29.6 µM (active)
37 | Cc1ccccc1C(C(=O)NC1CCCCC1)N(C(=O)CNc1ccc(C#N)cc1)c1cccc(F)c1 (stereo not given) | 18.7 µM (active)
38 | COc1cc([C@H]2Oc3cc([C@H]4Oc5cc(O)cc(O)c5C(=O)[C@H]4O)ccc3O[C@H]2CO)ccc1O | inactive
39 | C[C@H]1[C@H](O)O[C@@H]2O[C@@]3(C)CC[C@@H]4[C@H](C)CC[C@@H]1[C@@]24OO3 | 2.96 µM (active)
40 | CC(NCCc1ccc(O)cc1)C(O)c1ccc(O)cc1 (stereo not given) | inactive
